What all share (assay): PBM binding z-score (relative to random genomic background probes); higher = stronger binding; sequences stand for … in GC…GCGATTGACAGCGTAGAATGAAGG
In test [1] the test system is FXR:RXRa (NR concentration 270 nM, RXRa partner concentration 90 nM). Summed up:
(§1)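 The probes on custom Agilent 4×180K protein-binding microarrays were double-stranded, with 34-nt variable regions bearing direct-repeat seeds, single-nucleotide variants, half-site ablations and random human genomic background sequences. Incubation lasted 1 h with ligand-free nuclear receptor dimers in PBS pH 7.4, 2% milk, 0.02% Triton X-100, 1 mM DTT, 0.2 mg/mL BSA and 0.4 mg/ml salmon testes DNA. Antibodies against each partner (one per run) detected bound dimers, and fluorescence scans were regression-normalized. Binding z-scores take the random background probes as reference.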

The subject of test [2] is LXRa:RXRa (NR concentration 270 nM, RXRa partner concentration 90 nM). Summed up:
as §1

Test [3] relates to LXRa homodimer (NR concentration 270 nM). Summed up: as §1
Test [4] deals with LXRb:RXRa (NR concentration 270 nM, RXRa partner concentration 90 nM). Summed up:
as §1

In test [5] the test system is LXRb homodimer (NR concentration 270 nM). Summed up: as §1
In test [6] the test system is PPARa:RXRa (NR concentration 270 nM, RXRa partner concentration 90 nM). Summed up:
as §1

Test [7] deals with PPARg:RXRa (NR concentration 180 nM, RXRa partner concentration 90 nM). Summed up: as §1
Test [8] concerns PPARg:RXRa 270nM:90nM, anti-RXR (NR concentration 270 nM, RXRa partner concentration 90 nM). Summed up: as §1
For test [9], the system named is PPARg:RXRa 30nM:10nM, anti-RXR (NR concentration 30 nM, RXRa partner concentration 10 nM). Summed up:
as §1

Test [10] has as its system PPARg:RXRa 90nM:30nM, anti-RXR (NR concentration 90 nM, RXRa partner concentration 30 nM). Summed up:
as §1

The test system of test [11] is PPARg:RXRa DBDmut IVT, anti-RXR (DBD mutation: RXRa K156A/R161A, NR concentration 270 nM, RXRa partner concentration 90 nM). Summed up:
as §1

Test [12] relates to PPARg:RXRa IVT, anti-PPARg (NR concentration 270 nM, RXRa partner concentration 90 nM). Summed up: as §1
Test [13] has as its system PPARg DBDmut:RXRa IVT, anti-PPARg (DBD mutation: PPARg1 K132A/R137A, NR concentration 270 nM, RXRa partner concentration 90 nM). Summed up:
as §1

For test [14], the system named is PPARg DBDmut IVT, anti-PPARg (DBD mutation: PPARg1 K132A/R137A, NR concentration 270 nM). Summed up:
as §1

Test [15] concerns PPARg homodimer (NR concentration 180 nM). Summed up: as §1
The test system of test [16] is PXR:RXRa (NR concentration 270 nM, RXRa partner concentration 90 nM). Summed up:
as §1

Test [17] has as its system PXR homodimer (NR concentration 270 nM). Summed up: as §1
Test [18] deals with RARa:RXR (NR concentration 270 nM, RXRa partner concentration 90 nM). Summed up: as §1
Test [19] has as its system RARa homodimer (NR concentration 270 nM). Summed up: as §1
The test system of test [20] is RARb:RXRa (NR concentration 270 nM, RXRa partner concentration 90 nM). Summed up:
as §1

For GCTGCTAGGTCAACAGATGGTCAGCTAAAGCTCG, the PBM binding z-score in test [1] was 3.13; in test [2], 2.22; in [3], -0.297; in [4], 1.37; in test [5] it was -0.198; in test [6], 2.99. Also, the PBM binding z-score in test [7] was found to be 2.43; in test [8], 2.5; in [9], 0.277; in test [10], 1.86; in [11], 4.44; in [12], 3.68. Besides, the PBM binding z-score in [13] was -0.0685; in test [14], -0.727; in test [15], 1.6; in test [16], 1.22; in test [17] it was -0.762; in test [18], 2.23. Also, the results for the PBM binding z-score in test [19] and in test [20] were -0.595 and 3.97, respectively.
In the case of AGCATGAGGTTATACGTAGATCAGGGAAGAAAGT, the PBM binding z-score in [1] worked out at 1.93; in test [2] it was 1.8; in [3] it was 0.246; in test [4] it was 1.47; in test [5], 0.257; in test [6], 2.43. The PBM binding z-score in test [7] was 0.933; in [8] it was 0.729; in [9], 0.259; in [10], 0.586; in [11], 0.656; in test [12], 0.149. Besides, the PBM binding z-score came out at 0.86 in [13]; 0.438 in test [14]; 0.658 in test [15]; 0.995 in test [16]; 0.948 in test [17]; 1.38 in test [18]. The results for the PBM binding z-score in test [19] and in test [20] were 0.699 and 1.46, respectively.
As for CTAGAAAGGTCGTGCTCAGGTGAGTATACCAAAC, the PBM binding z-score in test [1] was found to be 4.5; in test [2], 3.64; in [3], 0.405; in [4], 3.02; in [5], 0.336; in [6], 4.78. The PBM binding z-score stood at 2.51 in test [7]; 3.48 in [8]; 0.919 in test [9]; 2.34 in test [10]; 0.638 in test [11]; 1.62 in test [12]. Further, the PBM binding z-score is -0.0853 in [13]; 0.547 in test [14]; 1.73 in [15]; 2.82 in [16]; 0.0874 in test [17]; 4.02 in test [18]. For the same sequence, the PBM binding z-score in test [19] is 0.32; in test [20], 3.63.
For the sequence ATTTCTAGGTAAAGTTCAGTGAAAGATCGATAGA, the PBM binding z-score in test [1] came out at 1.69; in test [2], 2.17; in test [3], 1.41; in test [4] it was 1.4; in test [5] it was 1.27; in test [6], 2.82. For the same sequence, the PBM binding z-score in [7] turned out to be 3.19; in test [8] it was 4.21; in [9], 2.41; in test [10] it was 4.03; in [11], 4.75; in [12] it was 4.3. For the same sequence, the PBM binding z-score was found to be 2.07 in test [13]; 2.14 in test [14]; 2.58 in test [15]; 2.41 in test [16]; 2.25 in test [17]; 1.36 in [18]. Moreover, the PBM binding z-score in [19] is 2.45; in [20], 2.95.
As for CCTTACGGGTCACTCCAGGTTACAGCATCGGAGT, the PBM binding z-score in [1] was 4.9; in [2], 7.35; in [3], 2.06; in [4], 4.72; in test [5], 0.0209; in test [6], 4.42. Moreover, the PBM binding z-score in test [7] is 3.74; in [8] it was 3.8; in [9], 1.1; in test [10] it was 2.64; in test [11], 2.73; in [12] it was 4.01. Moreover, the PBM binding z-score in [13] is 0.164; in [14], -0.572; in [15] it was 1.91; in test [16], 4.66; in [17], 0.311; in test [18] it was 3.94. Further, the values for the PBM binding z-score in test [19] and in test [20] were 0.566 and 3.86, respectively.
TCTGCTAGGTCAGTTGATCAGCTAACGAGCTGCC: the PBM binding z-score is 0.721 in [1]; 0.672 in test [2]; -0.553 in test [3]; 0.169 in test [4]; -0.0241 in [5]; 0.983 in test [6]. Further, the PBM binding z-score came out at 0.167 in test [7]; 1.28 in test [8]; 1.07 in test [9]; 1.27 in test [10]; 2.51 in test [11]; 2.27 in [12]. The PBM binding z-score was 0.428 in test [13]; -0.296 in [14]; -0.547 in [15]; 0.199 in test [16]; -0.78 in test [17]; 0.424 in test [18]. Further, the PBM binding z-score in [19] was -1.32; in test [20], 3.

For the origin of these results see the supplement of paper PMC6555819.
